Here are results for eight molecules from PubChem BioAssay.

Activity calls are given as the source filed them.

The subject of experiment [1] is Plasmodium falciparum Sir2 (PF13_0152, Sir2A). Put plainly: Plasmodium falciparum Sir2A binding compounds – biochemical, small-molecule microarray, 635 nm fluorescence, primary screen (AID 1098).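 Note: score merges spot fluorescence intensity with its signal-to-noise ratio.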 Particulars: fluorescence 635 nm, higher = more signal.
The nature of experiment [2]: probe aDKK1 binding to arrayed compounds – biochemical, biotinylated probe, 635/667 nm fluorescence, primary screen (AID 1099).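 Note: score merges 667nm spot fluorescence with signal to noise across triplicate slides.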 The settings on record: small-molecule microarray, higher = more signal.
Experiment [3] in a line: probe aCHRDL2 binding to arrayed compounds – biochemical, biotinylated probe, 635/667 nm fluorescence, primary screen (AID 1100). The settings on record: small-molecule microarray, higher = more signal.
A short description of experiment [4]: change in splice reporter luminescence, either direction, cell-based, HEK293, spliceosome inhibition project, primary screen (AID 1101).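 Note: HEK293 cells carrying a splicing-competent luciferase reporter gene; test concentration not given here.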 Particulars: HEK293 splicing luciferase reporter, 24 h, higher = more signal, called active from +8 up or from −8 down. For orientation: Reporter assays use an easily measured gene product as a stand-in for the process of interest.

Experiment [5] concerns the target Fibroblast growth factor 10 (Homo sapiens) (UniProt O15520). Kind of experiment: compounds binding fibroblast growth factor 10 – biochemical, small-molecule microarray, 635 nm fluorescence, primary screen (AID 1102). The settings on record: FGF10 binding, fluorescence 635 nm, higher = more signal.
The subject of experiment [6] is glycogen synthase kinase-3 (GSK3A per assay name; protocol says GSK3B). Kind of experiment: compounds binding glycogen synthase kinase-3 – biochemical, small-molecule microarray, 635 nm fluorescence, GSK3A, primary screen (AID 1103). Note: the record names both GSK3A and GSK3B. The settings on record: fluorescence 635 nm, higher = more signal.
For experiment [7], the target named is Epidermal growth factor receptor (Homo sapiens) (UniProt P00533). Put plainly: compounds binding epidermal growth factor receptor – biochemical, small-molecule microarray, 635 nm fluorescence, primary screen (AID 1104).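 Note: score merges 667 nm emission intensity with spot signal to noise over triplicate slides.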 The settings on record: EGFR binding, higher = more signal.
Experiment [8] has as its target Follistatin-related protein 3 (Homo sapiens) (UniProt O95633). Kind of experiment: compounds binding follistatin-related protein 3 – biochemical, small-molecule microarray, 635 nm fluorescence, primary screen (AID 1105).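 Note: score merges emission near 667 nm and signal to noise per printed spot across three slides.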 The settings on record: FSTL3 binding, higher = more signal.
In experiment [9] the target is Dickkopf-related protein 1 (Homo sapiens) (UniProt O94907). Kind of experiment: small molecules binding DKK1 protein – biochemical, small-molecule microarray, 635 nm fluorescence scan, primary screen (AID 1106).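 Note: score merges emission near 667 nm with signal to noise over three replicate slides.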 Particulars: higher = more signal.
The test system of experiment [10] is Inhibin beta A chain (activin A). Put plainly: small molecules binding activin A – biochemical, small-molecule microarray, 635 nm fluorescence scan, primary screen (AID 1107).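 Note: mouse activin A protein probed at 4.33 µg/mL on printed slides; score merges bound-protein fluorescence near 667 nm with spot signal-to-noise.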 The settings on record: INHBA, higher = more signal.
The test system of experiment [11] is Human papillomavirus type 1a protein E7 (residues 44-93). Put plainly: small molecules binding HPV E7 44-93 – biochemical, small-molecule microarray, residues 44-93, 635 nm fluorescence, primary screen (AID 1108).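 Note: E7 fragment applied at 1 µg/mL in TBST for 1 h at 4 C; score combines spot fluorescence with its signal to noise ratio.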 The settings on record: fluorescence 635 nm, higher = more signal.
Experiment [12] can be described thus: hepatitis C replication reporter changes, two-sided – Huh7 cells, luciferase reporter, HCV replication inhibitor project, primary screen (AID 1109).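 Note: huh7 hepatoma cells harbouring a luciferase neomycin HCV replicon reporter; luciferase luminescence as measure of HCV replicon replication; test concentration not given here.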 The settings on record: Huh7 HCV replicon luciferase reporter, 48 h; higher = more signal.
Experiment [13] deals with Left-right determination factor 2 (Homo sapiens) (UniProt O00292). Put plainly: small molecules binding LEFTY2 protein – biochemical, small-molecule microarray, 635 nm fluorescence scan, primary screen (AID 1110). The settings on record: higher = more signal.
Experiment [14] concerns the target Calmodulin-1 (Homo sapiens) (UniProt P0DP23). Kind of experiment: small molecules binding calmodulin-1 with EGTA – biochemical, small-molecule microarray, Cy5-labelled CALM1, profiling panel (AID 1111).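 Note: labelled calmodulin applied in Tris saline Tween buffer holding calcium plus EGTA and DTT.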 The settings on record: Cy5-CALM1 binding fluorescence, higher = more signal.
The target is the same in experiment [15]. Put plainly: small molecules binding Ca-loaded calmodulin-1 – biochemical, small-molecule microarray, Cy5-labelled CALM1, plus calcium, artefact control for SMM control-protein annotation, profiling panel (AID 1112).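 Note: score merges spot fluorescence with signal to noise from triplicate slides.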 Particulars: Cy5-CALM1 binding fluorescence, higher = more signal.
The nature of experiment [16]: probe aWnt5a binding to arrayed compounds – biochemical, biotinylated probe, 635/667 nm fluorescence, primary screen (AID 1113).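 Note: score merges 667 nm fluorescence intensity with signal-to-noise per printed feature.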 Particulars: small-molecule microarray, higher = more signal.
A short description of experiment [17]: probe aShh binding to arrayed compounds – biochemical, biotinylated probe, 635/667 nm fluorescence, primary screen (AID 1114).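 Note: probe is biotin-labelled aShh protein from a stem cell growth factor screen; measures binding of labelled protein to compounds printed on the slide; score merges feature fluorescence at 667 nm with signal-to-noise.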 Particulars: small-molecule microarray, higher = more signal.
Experiment [18] in a line: probe aNog binding to arrayed compounds – biochemical, biotinylated probe, 635/667 nm fluorescence, primary screen (AID 1115).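 Note: probe is biotinylated aNog protein used at 0.15 µg/mL for 1 h at 4 C; z-score combines 667 nm fluorescence of each spot with its signal to noise.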 The settings on record: small-molecule microarray, higher = more signal.
Experiment [19] addresses Torsin-1A-interacting protein 1 (Homo sapiens) (UniProt Q5JTV8). Kind of experiment: compound microarray binding of lysate hLAP1 – cell lysate, small-molecule microarray, COS7 lysate, 635/667 nm fluorescence, primary screen (AID 1116). Particulars: 635 nm fluorescence, higher = more signal.
Experiment [20] addresses Alpha-bungarotoxin (Bungarus multicinctus) (UniProt P60615). Kind of experiment: compounds binding labelled alpha-BTX control protein – biochemical, small-molecule microarray, Alexa647 label, 635/667 nm fluorescence, artefact control for SMM control protein annotation, profiling panel (AID 1117). Particulars: alpha-BTX-A647 binding fluorescence, higher = more signal.

Alpha-bungarotoxin (Bungarus multicinctus), sequence (P60615 whole entry, looked up): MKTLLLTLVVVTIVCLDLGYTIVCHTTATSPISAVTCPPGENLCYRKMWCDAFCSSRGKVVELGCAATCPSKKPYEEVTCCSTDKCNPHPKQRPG
Dickkopf-related protein 1 (Homo sapiens), sequence (O94907 whole entry, looked up): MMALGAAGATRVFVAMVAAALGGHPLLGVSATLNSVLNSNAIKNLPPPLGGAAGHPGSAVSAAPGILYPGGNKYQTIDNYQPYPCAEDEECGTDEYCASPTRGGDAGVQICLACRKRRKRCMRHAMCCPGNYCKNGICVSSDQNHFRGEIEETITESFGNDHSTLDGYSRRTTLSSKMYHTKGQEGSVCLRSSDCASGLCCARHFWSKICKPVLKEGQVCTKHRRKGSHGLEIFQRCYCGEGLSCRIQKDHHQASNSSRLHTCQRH
Follistatin-related protein 3 (Homo sapiens), sequence (O95633 whole entry, looked up): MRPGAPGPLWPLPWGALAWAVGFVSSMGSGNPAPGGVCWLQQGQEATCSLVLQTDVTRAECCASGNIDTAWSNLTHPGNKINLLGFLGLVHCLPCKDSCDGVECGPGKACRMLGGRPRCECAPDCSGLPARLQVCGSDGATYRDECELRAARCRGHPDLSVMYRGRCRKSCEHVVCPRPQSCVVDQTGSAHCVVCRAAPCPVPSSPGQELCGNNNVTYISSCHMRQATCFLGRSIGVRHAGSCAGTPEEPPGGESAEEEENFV
Fibroblast growth factor 10 (Homo sapiens), sequence (O15520 whole entry, looked up): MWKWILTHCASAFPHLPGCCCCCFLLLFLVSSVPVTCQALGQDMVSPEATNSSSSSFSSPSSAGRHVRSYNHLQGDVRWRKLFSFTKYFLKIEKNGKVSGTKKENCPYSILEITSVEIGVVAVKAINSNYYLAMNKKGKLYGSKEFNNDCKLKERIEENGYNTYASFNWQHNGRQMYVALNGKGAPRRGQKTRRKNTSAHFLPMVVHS
Epidermal growth factor receptor (Homo sapiens), sequence (P00533 whole entry, looked up): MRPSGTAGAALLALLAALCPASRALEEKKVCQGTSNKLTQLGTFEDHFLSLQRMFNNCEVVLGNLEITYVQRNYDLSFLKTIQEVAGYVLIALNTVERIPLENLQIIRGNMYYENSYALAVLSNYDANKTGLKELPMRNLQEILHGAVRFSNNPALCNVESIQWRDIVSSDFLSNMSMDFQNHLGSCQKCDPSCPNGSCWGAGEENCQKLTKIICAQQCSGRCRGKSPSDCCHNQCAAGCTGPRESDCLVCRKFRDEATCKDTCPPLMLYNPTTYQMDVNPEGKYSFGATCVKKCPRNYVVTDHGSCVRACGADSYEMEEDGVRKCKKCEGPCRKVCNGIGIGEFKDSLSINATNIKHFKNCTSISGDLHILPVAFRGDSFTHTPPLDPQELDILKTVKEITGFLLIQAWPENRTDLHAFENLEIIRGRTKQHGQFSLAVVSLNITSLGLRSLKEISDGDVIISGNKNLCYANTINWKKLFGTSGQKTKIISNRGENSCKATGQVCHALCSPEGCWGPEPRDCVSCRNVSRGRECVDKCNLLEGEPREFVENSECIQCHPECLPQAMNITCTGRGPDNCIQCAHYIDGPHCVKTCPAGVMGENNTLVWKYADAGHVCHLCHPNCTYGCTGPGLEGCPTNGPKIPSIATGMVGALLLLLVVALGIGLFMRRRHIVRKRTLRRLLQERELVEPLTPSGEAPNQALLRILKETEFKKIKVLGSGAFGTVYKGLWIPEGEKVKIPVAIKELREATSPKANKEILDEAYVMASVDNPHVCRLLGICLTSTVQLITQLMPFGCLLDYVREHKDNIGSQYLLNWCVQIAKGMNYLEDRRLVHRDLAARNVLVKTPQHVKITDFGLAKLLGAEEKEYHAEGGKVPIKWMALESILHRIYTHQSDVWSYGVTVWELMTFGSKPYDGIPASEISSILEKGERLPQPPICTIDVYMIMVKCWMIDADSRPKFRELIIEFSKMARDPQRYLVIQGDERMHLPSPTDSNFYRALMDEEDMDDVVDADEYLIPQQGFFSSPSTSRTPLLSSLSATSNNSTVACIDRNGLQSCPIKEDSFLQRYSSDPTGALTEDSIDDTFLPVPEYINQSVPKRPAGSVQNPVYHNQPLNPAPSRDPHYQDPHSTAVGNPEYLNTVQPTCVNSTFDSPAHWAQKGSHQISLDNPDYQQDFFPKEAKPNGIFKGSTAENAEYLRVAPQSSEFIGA
Left-right determination factor 2 (Homo sapiens), sequence (O00292 whole entry, looked up): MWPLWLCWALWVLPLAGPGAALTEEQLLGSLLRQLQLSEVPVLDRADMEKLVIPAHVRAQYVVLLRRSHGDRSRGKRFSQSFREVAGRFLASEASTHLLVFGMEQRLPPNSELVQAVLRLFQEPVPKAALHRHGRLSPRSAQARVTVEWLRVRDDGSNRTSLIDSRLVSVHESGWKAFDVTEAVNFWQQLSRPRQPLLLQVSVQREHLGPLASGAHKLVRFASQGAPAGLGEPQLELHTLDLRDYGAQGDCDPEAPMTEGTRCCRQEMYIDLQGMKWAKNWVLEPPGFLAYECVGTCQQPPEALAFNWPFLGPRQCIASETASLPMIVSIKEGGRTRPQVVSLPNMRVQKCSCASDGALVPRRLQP
Torsin-1A-interacting protein 1 (Homo sapiens), sequence (Q5JTV8 whole entry, looked up): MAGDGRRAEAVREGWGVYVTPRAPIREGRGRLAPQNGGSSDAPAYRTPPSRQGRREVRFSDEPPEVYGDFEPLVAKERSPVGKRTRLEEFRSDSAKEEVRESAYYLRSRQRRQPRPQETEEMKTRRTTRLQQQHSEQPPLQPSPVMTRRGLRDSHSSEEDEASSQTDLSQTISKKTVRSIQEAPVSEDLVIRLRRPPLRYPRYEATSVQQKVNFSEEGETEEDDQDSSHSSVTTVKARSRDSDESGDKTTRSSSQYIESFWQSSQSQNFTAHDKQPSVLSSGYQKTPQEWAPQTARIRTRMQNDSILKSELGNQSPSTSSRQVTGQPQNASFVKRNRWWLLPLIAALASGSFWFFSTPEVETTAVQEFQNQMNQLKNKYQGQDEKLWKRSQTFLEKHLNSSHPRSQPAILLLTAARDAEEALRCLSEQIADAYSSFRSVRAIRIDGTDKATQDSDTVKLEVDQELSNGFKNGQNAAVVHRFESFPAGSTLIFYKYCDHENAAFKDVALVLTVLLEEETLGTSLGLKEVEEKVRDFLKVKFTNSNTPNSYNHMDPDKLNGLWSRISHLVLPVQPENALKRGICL

With `O=C(O)[C@H]1C[C@H]2C(=O)NCC(=O)N2[C@H]1c1ccc(O)cc1`, the composite z-score in [1] was 0.237; in experiment [2], -0.248; in experiment [3], -0.346; in [5], 0.413; in [6], 0.504; in [7] it was -0.213. Besides, the composite z-score was 0.845 in experiment [8]; 0.681 in experiment [9]; 0.23 in experiment [10]; -0.008 in experiment [11]; 0.205 in experiment [13]; -0.559 in experiment [14]. In addition, the composite z-score in [15] is -0.0282; in experiment [16], -0.147; in experiment [17], -0.214; in experiment [18], -0.312; in experiment [19] it was 0.519; in experiment [20], 2.03. Further, the z-score was -0.821 (inactive) in experiment [4] and 1.81 in experiment [12].

As to `C=CCC(OC(C)=O)[C@@H]1[C@@H](N(Cc2ccc(-c3ccccc3)cc2)C(=O)Cc2ccc(OC)cc2)c2cc(OCCCO)ccc2N1C(=O)c1ccc2ccccc2n1` (stereo not given in full), the composite z-score in [1] was -0.245; in [2] it was -0.106; in experiment [3] it was 0.027; in experiment [5] it was -0.19; in experiment [6], -0.494; in [7], 0.24. Further, the composite z-score in experiment [8] is -0.0321; in experiment [9], 0.37; in experiment [10], 1.48; in experiment [11], -0.844; in experiment [13], -0.259; in [14], 0.143. Besides, the composite z-score was 1.01 in [15]; 0.0259 in experiment [16]; -0.0553 in [17]; -0.0544 in experiment [18]; 0.589 in experiment [19]; 0.819 in experiment [20]. The z-score is -1.33 (inactive) in [4] and -0.36 in experiment [12].

For the molecule `CC(C)Cc1ccc(CN2CC[C@@H](NS(=O)(=O)c3ccccc3)C2)cc1`, the composite z-score in experiment [1] was -0.265; in experiment [2], -0.367; in experiment [3], -0.747; in experiment [5], -0.0725; in experiment [6], -0.375; in experiment [7], -0.608. Moreover, the composite z-score is 0.0789 in experiment [8]; 0.292 in experiment [9]; 0.298 in experiment [10]; 0.429 in experiment [11]; 0.0423 in [13]; -0.856 in experiment [14]. The composite z-score in experiment [15] was -0.859; in [16], -0.176; in experiment [17] it was -0.455; in [18], -0.438; in experiment [19], -0.633; in [20] it was -0.577. Besides, the z-score in [4] is 3.53 (inactive); in [12], -4.17.

Turning to `CC(C)c1ccc(NN2C(C(O)c3ccc(N(C)C)cc3)C=CC3C(=O)N(c4ccccc4)C(=O)C32)cc1` (stereo not given), the composite z-score in experiment [1] stood at 1.24; in experiment [2] it was 0.64; in [3] it was 0.947; in experiment [5] it was 0.782; in experiment [6], 0.267; in experiment [7], 0.0151. The composite z-score was 1.25 in experiment [8]; 0.469 in [9]; 0.898 in experiment [10]; 1.42 in experiment [11]; 0.0148 in [13]; 1.44 in experiment [14]. Further, the composite z-score is 0.176 in experiment [15]; 0.0317 in [16]; 0.13 in experiment [17]; 0.842 in [18]; 0.488 in [19]; 1.73 in [20]. Further, the z-score in experiment [4] is -0.132 (inactive); in experiment [12] it was 1.61.

On to `[N-]=[N+]=NCc1ccccc1C[C@@]1(C(=O)N2CCOCC2)N=C(c2ccc(OCCCO)cc2)O[C@@H]1c1ccccc1CN=[N+]=[N-]`, for which the composite z-score in [1] stood at 1.63; in experiment [2], 1.22; in experiment [3], 1.37; in experiment [5], 1.46; in experiment [6] it was 0.965; in experiment [7] it was 0.422. For the same molecule, the composite z-score in [8] is 0.656; in [9] it was -0.0757; in [10], 0.811; in experiment [11], -0.422; in experiment [13] it was -0.269; in experiment [14], 2.2. Also, the composite z-score in [15] is 1.06; in [16], 0.324; in experiment [17], 0.167; in experiment [18], -0.434; in experiment [19] it was 1.27; in experiment [20], 2.21. In addition, the z-score was -0.429 (inactive) in [4] and -2.43 in experiment [12].

With `CC1=C2[C@@H](CCc3ccccc3)OB(O)C[C@@H]2n2c(=O)n(-c3ccccc3)c(=O)n2C1`, the composite z-score was 0.897 in [1]; -0.0992 in [2]; -0.339 in experiment [3]; 0.355 in experiment [5]; 0.255 in experiment [6]; 0.249 in experiment [7]. Further, the composite z-score in [8] came out at 0.894; in experiment [9], 0.565; in [10] it was 0.421; in experiment [11], 0.352; in experiment [13], 0.664; in experiment [14] it was 0.177. Moreover, the composite z-score in experiment [15] is -0.878; in experiment [16], -0.096; in experiment [17], 0.133; in experiment [18], -0.198; in experiment [19], 0.543; in [20], -0.027. Further, the z-score in experiment [4] was 0.72 (inactive); in [12], -1.23.

On to `O=C1O[C@H](c2ccccc2)[C@H](c2ccccc2)N2[C@H]1[C@@H](C(=O)NC[C@H](O)c1ccccc1)[C@]1(C(=O)Nc3ccc(C#CCCO)cc31)[C@H]2c1ccc(O)cc1`, for which the composite z-score was -0.229 in experiment [1]; -0.145 in experiment [2]; 0.0258 in experiment [3]; -0.716 in experiment [5]; -1.28 in experiment [6]; -0.286 in [7]. Besides, the composite z-score in [8] is -1.17; in experiment [9], -0.523; in experiment [10], 0.644; in experiment [11] it was -0.453; in experiment [13], -0.47; in experiment [14], -0.6. The composite z-score is -0.158 in experiment [15]; -0.202 in experiment [16]; 0.0469 in experiment [17]; -0.0725 in experiment [18]; 0.0234 in [19]; -1.61 in [20]. Besides, the z-score was -0.551 (inactive) in experiment [4] and -1.07 in experiment [12].

In the case of `O=C1C2C=CC(C(O)c3cccs3)N(Nc3ccccc3F)C2C(=O)N1c1ccccc1` (stereo not given), the composite z-score amounted to 0.87 in experiment [1]; 0.266 in experiment [2]; 0.541 in [3]; 0.092 in experiment [5]; 0.308 in [6]; 0.0444 in experiment [7]. In addition, the composite z-score is 0.224 in experiment [8]; -0.0382 in [9]; 0.804 in experiment [10]; 0.749 in [11]; -0.0883 in [13]; 0.0073 in experiment [14]. Also, the composite z-score in [15] is -0.65; in [16], 0.0633; in experiment [17] it was 0.0723; in [18], -0.126; in [19] it was 0.543; in [20] it was 0.825. Moreover, the z-score in experiment [4] is -0.743 (inactive); in experiment [12] it was 0.124.
